# NOD2-RIPK2 inh – inhibitors of human NOD2-RIPK2 interaction; inhibition, % at 4.98 µM; 360,000 tested, 0.38% active; CHO BLA complementation NOD2-RIPK2, CCF4 ratio; in the data active = inhibition above about 21%;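 also: 0% = vehicle only and 100% = reference blocker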
# TLR9-MyD88 block – inhibitors of human TLR9-MyD88 binding; CHO BLA complementation TLR9-MyD88, CCF4 FRET ratio; 340,000 tested, 0.21% active; inhibition, % at 4.98 µM; AID 504734; Q9NR96+Q99836;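 active = inhibition above the mean over all tested compounds plus 3 SD, cut at about 21% in these data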;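 also: 0% = DMSO only wells and 100% = clavulanate BLA inhibitor control wells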
# TLR4 MyD88 comp – TLR4-MyD88 interaction inhibition in cells; inhibition, % at 8.4 µM; 200,000 tested, 0.18% active; AID 861; HeLa CL3-4 TLR4/MyD88 BLA complementation, FRET ratio; O00206+Q99836; in the data active = inhibition above about 25%;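 also: 0% = vehicle and 100% = reference inhibitor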
# Target sequence (O00206 whole entry, looked up): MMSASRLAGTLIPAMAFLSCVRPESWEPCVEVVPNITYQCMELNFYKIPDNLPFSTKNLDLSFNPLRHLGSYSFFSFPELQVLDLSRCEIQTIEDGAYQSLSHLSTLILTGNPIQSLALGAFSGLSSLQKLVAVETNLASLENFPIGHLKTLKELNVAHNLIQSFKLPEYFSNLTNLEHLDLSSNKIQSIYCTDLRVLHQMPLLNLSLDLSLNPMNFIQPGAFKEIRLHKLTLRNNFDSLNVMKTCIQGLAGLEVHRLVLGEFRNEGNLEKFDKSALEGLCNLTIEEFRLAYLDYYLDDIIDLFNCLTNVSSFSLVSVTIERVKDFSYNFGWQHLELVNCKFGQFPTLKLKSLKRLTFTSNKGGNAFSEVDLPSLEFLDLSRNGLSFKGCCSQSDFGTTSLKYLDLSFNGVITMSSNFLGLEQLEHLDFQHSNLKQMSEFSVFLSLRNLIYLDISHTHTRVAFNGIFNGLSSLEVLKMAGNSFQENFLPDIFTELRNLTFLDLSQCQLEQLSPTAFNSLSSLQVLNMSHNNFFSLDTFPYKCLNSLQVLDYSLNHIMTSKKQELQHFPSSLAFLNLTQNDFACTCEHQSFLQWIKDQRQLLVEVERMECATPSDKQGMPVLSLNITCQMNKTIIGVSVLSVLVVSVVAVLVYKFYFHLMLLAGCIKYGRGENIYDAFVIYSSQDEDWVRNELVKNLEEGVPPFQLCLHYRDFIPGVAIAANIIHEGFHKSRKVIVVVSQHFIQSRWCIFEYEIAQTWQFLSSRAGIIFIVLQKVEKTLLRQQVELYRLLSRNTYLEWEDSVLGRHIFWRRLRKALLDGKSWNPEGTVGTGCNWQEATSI
# Target sequence (Q99836 whole entry, looked up): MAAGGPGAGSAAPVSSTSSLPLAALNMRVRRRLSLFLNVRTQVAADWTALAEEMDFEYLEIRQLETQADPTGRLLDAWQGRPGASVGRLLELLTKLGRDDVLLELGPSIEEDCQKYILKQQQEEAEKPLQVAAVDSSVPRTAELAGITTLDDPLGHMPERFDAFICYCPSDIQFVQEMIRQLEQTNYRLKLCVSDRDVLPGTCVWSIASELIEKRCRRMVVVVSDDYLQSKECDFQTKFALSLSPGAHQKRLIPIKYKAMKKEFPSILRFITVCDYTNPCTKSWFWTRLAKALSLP
# rCAG RNA binder – molecules binding r(CAG) RNA repeats; r(CAG) RNA repeat, TO-PRO-1 dye displacement fluorescence; inhibition, % at 3 µM; 370,000 tested, 1.3% active;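 active = inhibition above the plate cutoff, the mean of all test compounds on that plate plus 3 SD, cut at about 35% in these data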;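 also: 0% = DMSO alone and 100% = 100 µM mitoxantrone as full dye displacement; higher means more dye released from RNA so lower well fluorescence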
# ABHD5-PLIN5 inh – blocks binding of human ABHD5 to perilipin-5 | Split G. princeps luciferase complementation, luminescence, 4 h | 360,000 tested, 0.78% active | Q00G26+Q8WTS1 | inhibition, % at 4 µM;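 active = inhibition above the mean inhibition across every tested compound plus 3 SD, cut at about 22% in these data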;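 also: 0% = DMSO only wells and the 100% control is not disclosed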
# PRMT1 FP inh – inhibitors of human PRMT1; recombinant PRMT1, activity-based probe fluorescence polarization; inhibition, % at 2.79 µM; 370,000 tested, 1.3% active; AID 652257;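 active = inhibition above about 21% made by adding two undisclosed values, limit read from the data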
# ABHD5 PLIN5 conf – ABHD5-PLIN5 interaction inhibition, confirmed | shares compounds with ABHD5-PLIN5 inh | biochemical ABHD5-PLIN5 interaction, luminescence | inhibition, % at 4 µM | 2,200 tested, 67% active | AID 651612; in the data active = inhibition above about 23%;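 also: 0% = DMSO vehicle wells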
# HNF4 split-luc – HNF4 split-luciferase signal hit, counter-screen; AID 651674; HNF4 dimerization, luminescence, biochemical; 2,200 tested, 77% active; inhibition, % at 4 µM; shares compounds with ABHD5-PLIN5 inh;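 active = mean inhibition across replicate wells exceeding the computed hit threshold, cut at about 13% in these data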;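 also: light from luciferase halves that rejoin when HNF4 fusion proteins dimerize; 0% = DMSO only wells and the 100% control is not given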
# Active calls of the source: *; . = not tested or not shown. Sampled rows, rich in hits. Any-hit rate of the full collection: about 3.3%.
SMILES,NOD2-RIPK2 inh,TLR9-MyD88 block,TLR4 MyD88 comp,rCAG RNA binder,ABHD5-PLIN5 inh,PRMT1 FP inh,ABHD5 PLIN5 conf,HNF4 split-luc
O=c1[nH]c(/C=C/c2cccnc2)c([N+](=O)[O-])c(=O)[nH]1,-4,-12,6,0,40*,-1,56*,41*
O=C(/C=C/NCc1cccnc1)c1ccc(-c2ccccc2)cc1,3,-7,.,6,-2,1,.,.
CCCNC(=O)Nc1ccc2c(c1)N(C)C(=O)c1ccccc1S2,-9,-3,-6,0,33*,2,54*,4
O=C1c2cccc3cccc(c23)C(=O)N1CC1CCN(CC(O)COc2ccc3ccccc3c2)CC1 (configuration not stated),12,-5,.,11,26*,6,10,1
COc1cccc(N2CCN(S(=O)(=O)c3ccc(-n4cnnn4)cc3)CC2)c1,-4,-12,.,0,-3,-3,.,.
Cc1ccc2c(c1)/C(=C/c1ccccc1F)C(=O)N2,-5,4,.,2,31*,0,44*,39*
CC(C)(C)C(=O)Nc1ccc(/C=C/C(=O)c2ccco2)cc1,7,10,.,-2,37*,0,61*,44*
CCOC(=O)c1cc2c(=O)n3ccccc3nc2n(Cc2ccco2)c1=NC(=O)c1ccccc1OCC,-4,-7,-16,6,24*,7,14,45*
CCOC(=O)CNC(=O)CSc1nnc(-c2cccs2)o1,.,.,.,1,.,1,.,.
CCOC(=O)C1=CCCN(S(=O)(=O)c2ccc(C)cc2)C1,-20,.,.,-1,3,5,.,.
COc1cccc(NC(=O)c2cc(-c3ccc(C)o3)nc3ccccc23)c1,0,3,.,19,16,10,.,.
O=C(/C=C/Sc1ccccc1)c1ccc(Cl)cc1,1,4,3,2,38*,1,70*,47*
CC(=O)c1cccc(OCC(O)CNCC2COc3ccccc3O2)c1 (configuration not stated),-4,-14,.,-4,6,-3,.,.
CCN(CC)C1CC(=O)N(c2cccc(C)c2)C1=O (configuration not stated),.,.,7,.,.,.,.,.
O=C1CCC[C@H]2C[C@H](NCCc3ccncc3)CC[C@]23CCCN13,.,.,.,.,.,0,.,.
CCOC(=O)c1c(CSC(=N)N)n(-c2ccc(C)cc2)c2cc(Br)c(OC(C)=O)cc12,10,-9,-12,12,31*,-1,33*,30*
COc1cc(/C=C/C(=O)c2ccc(C)c([N+](=O)[O-])c2)cc(OC)c1O,12,4,5,14,65*,7,79*,72*
CN(C)CCOCCOc1ccc(Cl)cc1C(C)(C)C,-8,-9,1,-7,23*,-1,10,1
CC1(C)Cc2c(C#N)c(N)n(-c3ccccc3)c(=S)c2CO1,-4,.,.,-4,-6,6,.,.
CCc1ccc(CCNC(=O)OCCCN2CCC3(CCC(C)CC3)C2=O)cc1 (configuration not stated),.,.,.,0,.,-1,.,.
CC(=O)c1ccc2c3c(cccc13)C(=O)N(c1c(C)nn(C)c1C)C2=O,0,6,13,-2,0,1,.,.
Cc1ccc(OCC(=O)NNC(=O)c2ccccc2OCc2c(C)noc2C)cc1,-3,-5,.,-6,-5,-3,.,.
Cn1cnnc1Sc1ccc(/C=C/C(=O)c2ccc(O)cc2)cc1[N+](=O)[O-],10,-6,1,4,64*,3,87*,87*
O=C1Nc2ccc(Cl)cc2/C1=C/C1CC=CCC1 (configuration not stated),-3,-1,-9,-1,30*,0,55*,39*
C#CCOCCOCCOCCNc1nc(N2CCOCC2)nc(N2CCN(C(=O)CCCCCCCCCCNC(=O)[C@@H]([C@H](C)O)n3cc(C)nn3)CC2)n1,-6,-2,.,-4,-5,4,.,.
SMILES,NOD2-RIPK2 inh,TLR9-MyD88 block,TLR4 MyD88 comp,rCAG RNA binder,ABHD5-PLIN5 inh,PRMT1 FP inh,ABHD5 PLIN5 conf,HNF4 split-luc
CCOc1ccc(N)c(SSc2cc(OCC)ccc2N)c1,-9,-4,.,12,73*,86*,82*,97*
CC1(C)Cc2c(sc3nc(SCC(=O)NCc4ccco4)n(-c4ccccc4)c(=O)c23)CS1,4,-6,-13,6,30*,3,16,10
NC(=O)NN=C1CCC(O)CC1CC(=O)O (configuration not stated),.,.,.,3,.,4,.,.
O=C(CCN1C(=O)/C(=C/c2ccc(Cl)cc2)SC1=S)Nc1cccc(C(=O)O)c1,-9,-8,.,6,4,-4,.,.
Cc1cccc(C(=O)N2CCCCCC2)c1[N+](=O)[O-],-17,-23,-3,0,74*,0,3,3
COC(=O)CCC[C@H](C)[C@@H](NS(=O)(=O)c1ccc(C)cc1)C(C)(C)C,.,.,.,-2,.,6,.,.
O=C(/C(=C/c1ccc(Cl)cc1)c1nc2ccccc2[nH]1)c1ccccc1,-10,4,5,10,28*,-3,100*,94*
CCOC(=O)C(C(=O)OCC)C(Nc1ccc(Br)cc1)c1ccccc1 (configuration not stated),-4,-7,-2,-2,26*,1,11,52*
CCCCN1CN2Cc3ccccc3C2CS1(=O)=O (configuration not stated),.,.,.,2,.,7,.,.
CCn1c(SCC(=O)N/N=C/C=C/c2ccco2)nnc1-c1ccc(OC)cc1,8,4,0,5,30*,6,17,40*
COCc1nnc(NC(=O)c2ccc(S(=O)(=O)N3CCCc4ccccc43)cc2)o1,-4,5,-4,25,4,-4,.,.
CC(C)(C)NC(=O)[C@@H](c1cccnc1)N(C(=O)c1ccco1)c1ccc(C(C)(C)C)cc1,.,.,.,.,.,4,.,.
C#CCOCCOCCOCCNc1nc(N2CCN(C(=O)CCCCCCCCCCNC(=O)Cn3cc(CCCCCN)nn3)CC2)nc(N2CCN(C(=O)CCCCCCCCCCNC(=O)[C@H](CO)n3cc(CCCCCN)nn3)CC2)n1,-4,-15,.,.,37*,.,10,0
CC(/C=C/c1ccc(N(C)C)cc1)=N\N=C1\NC(=O)CC(C(=O)Nc2ccccc2)S1 (configuration not stated),-1,2,-1,32,3,2,.,.
Cc1cccc2c1N(CCCOc1ccccc1)C(=O)C2=O,0,-2,13,3,12,0,.,.
COc1ccc(/C=C\C(=O)c2c(O)ccc3c(C)cc(=O)oc23)cc1OC,-5,-6,9,19,50*,3,74*,61*
O=C(C=Cc1ccccc1)c1ccc([N+](=O)[O-])cc1,1,0,.,3,67*,-1,95*,91*
CCCCCCCCN1CN2Cc3ccc(C)cc3C2CS1(=O)=O (configuration not stated),.,.,.,1,.,4,.,.
CCCCOc1ccc2ccccc2c1C=O,5,11,-13,1,4,0,.,.
Cc1c(C)c2ccc(OCC(=O)N[C@@H](Cc3ccccc3)C(=O)O)cc2oc1=O,-5,5,.,14,3,-3,.,.
